Measurements reported in PubChem BioAssay (Tox21).
Inconclusive results are not listed. Unmarked numbers belong to inactive results. The source made the active and inactive calls. Calls follow the shape of the dose curve; as a rule, active = well fitted cell-killing curve with a large enough effect in the repeat runs; inconclusive = weak or mixed curves, or effect the other way; inactive = no such curve, though single readings can be large or run the other way.

Test: qHTS assay to identify small molecule antagonists of the progesterone receptor (PR) signaling pathway - cell viability counter screen (AID 1346798); also: nearly all actives have a fitted effect of over 50% in size
Details: PR-UAS-bla HEK293T viability, CellTiter-Glo luminescence, 16 h; series mostly up to 92.4 µM; activity change, negative = cytotoxicity: at the top concentration
Text: National Center for Advancing Translational Sciences [NCATS]
NIH Chemical Genomics Center [NCGC]
U.S. Environmental Protection Agency [EPA]
National Institutes of Environmental Health Sciences [NIEHS]
National Toxicology Program [NTP]
U.S. Food and Drug Administration [FDA]
Progesterone receptor (PR), a nuclear hormone receptor, plays an important role in development, metabolic homeostasis and reproduction. It is activated by the steroid hormone progesterone. Endocrine disrupting chemicals (EDCs) and their interactions with steroid hormone receptors like PR causes disruption of normal endocrine function. To identify the compounds that inhibit PR signaling, a PR-UAS-bla GripTite cell line i.e. PR-UAS-bla HEK293T (Invitrogen, Carlsbad, CA, USA) containing a beta-lactamase reporter gene under the control of an UAS response element was used to screen Tox21 10K compound library. The cytotoxicity of the Tox21 compound library against the PR-bla cell line was tested in parallel by measuring the cell viability using CellTiter-Glo assay in the same wells.
Tox21 Assay Protocol Summary:
PR-UAS-bla HEK293T cells were dispensed at 3,000 cells/4 uL of assay medium containing 2% charcoal stripped FBS per well into black wall/clear-bottom 1536-well plates using a Multidrop Combi (ThermoFisher Scientific, Waltham, MA) dispenser. After the assay plates were incubated at a 37C and 5% CO2 for 4 hr, 23 nL of compounds dissolved in DMSO, positive controls or DMSO only was transferred to the assay plate by a Pintool station (Kalypsys, San Diego, CA), followed by addition of 1 uL of R5020 in assay medium using a Flying Reagent Dispenser (FRD, Aurora Discovery, San Diego, CA). The plates were incubated at 37C and 5% CO2 for 16 hr. Then 1 uL of LiveBLAzer B/G FRET substrate was added using a Flying Reagent Dispenser, the plates were incubated at room temperature for 2 hours, and fluorescence intensity was measured by an Envision plate reader (PerkinElmer, Shelton, CT). For cell viability readout that measures cytotoxicity, 4 uL/well of CellTiter-Glo reagent was added into the assay plates using a FRD. After 30 min incubation at room temperature, the luminescence intensity in the plates was measured using a ViewLux (PerkinElmer) plate reader.
% is scaled to controls: 0 for no effect and ±100 for the full control effect; potency is read from the fitted curve at half-maximal effect.

| SMILES | activity change, negative = cytotoxicity | Potency |
| --- | --- | --- |
| CN1CCc2cc(Cl)c(O)cc2[C@H]2c3ccccc3CC[C@@H]21 | -29.2% [at 42.5 µM] | – |
| O=[N+]([O-])c1cccc2cccc([N+](=O)[O-])c12 | 5.32% | – |
| ClSC(Cl)(Cl)Cl | 5.59% | – |
| C=Cc1cccc(CCl)c1 | -2.93% [at 238 µM] | – |
| O=C(N[C@H]1N=C(c2ccccc2F)c2cccc3c2N(CC3)C1=O)c1cc2ccccc2[nH]1 | 16.4% [at 42.5 µM] | – |
| CCOP(=O)(OCC)Oc1nc(Cl)c(Cl)cc1Cl | 0.133% | – |
| Clc1ccc(C(c2ccc(Cl)cc2)C(Cl)Cl)cc1 | 7.57% | – |
| CCC[CH2][Sn]([CH2]CCC)([CH2]CCC)[O][Sn]([CH2]CCC)([CH2]CCC)[CH2]CCC | – | 1.68 µM (active) |
| C=C(C)C(=O)[O][Sn]([CH2]CCC)([CH2]CCC)[CH2]CCC | – | 3.44 µM (active) |
| S=C=Nc1ccccc1 | 16.3% | – |
| S=C=NCCc1ccccc1 | – | 21.7 µM (active) |
| Cc1ccc2cc3c(ccc4ccccc43)c3c2c1CC3 | 4.2% [at 42.5 µM] | – |
| Brc1cccc(-c2ccccc2)c1 | 13.6% | – |
| C#CCO | -10.5% | – |
| CC(Cc1ccc(O)cc1)NCC(O)c1cc(O)cc(O)c1 (stereo not given) | 1.33% [at 42.5 µM] | – |
| Cc1nn(-c2cc(NS(C)(=O)=O)c(Cl)cc2Cl)c(=O)n1C(F)F | -7.94% | – |
| Oc1cc(Cl)c(Cl)c(Cl)c1Cl | -23.7% | – |
| c1cc[n+]2c(c1)-c1cccc[n+]1CC2 | 22.2% [at 42.5 µM] | – |
| CCC1COC(Cn2cncn2)(c2ccc(Cl)cc2Cl)O1 (stereo not given) | 7.31% | – |
| CC(C)NCC(O)c1ccccc1Cl (stereo not given) | -17.3% [at 42.5 µM] | – |

| SMILES | activity change, negative = cytotoxicity | Potency |
| --- | --- | --- |
| [O]=[Cr][O][Cr]=[O] | -2.86% | – |
| COc1nc(C)nc(NC(=O)NS(=O)(=O)c2ccccc2Cl)n1 | 3.89% | – |
| Oc1ccc(Cl)c(Cl)c1 | -12.6% | – |
| CCCCn1cc[n+](C)c1 (tested in a mixture with another compound) | 2.73% | – |
| O=[N+]([O-])c1ccc(Cl)c(Cl)c1Cl | -12.6% | – |
| [C-]1=CC=CC1.[Cl][Zr+2][Cl].c1cc[cH-]c1 | 4.75% | – |
| COP(=O)(OC)O/C(=C\Cl)c1cc(Cl)c(Cl)cc1Cl | 4.24% | – |
| Cc1ccn2nc(S(=O)(=O)Nc3c(F)cccc3F)nc2n1 | 4.45% | – |
| [Cl][Hg][c]1ccccc1 | – | 3.06 µM (active) |
| Nc1cc(Cl)ccc1Cl | 2.53% | – |
| CCC(C)c1cccc(C(C)CC)c1O (stereo not given) | 54.4% | – |
| [O-][Cl+3]([O-])([O-])O | 8.53% | – |
| CCN1CCC2(CC1)COc1cc3c(cc12)N(C(=O)c1ccc(-c2ccc(-c4nnc(C)o4)cc2C)cc1)CC3 | – | 25.2 µM (active) |
| CC(O)C(=O)[O][Hg][c]1ccccc1 (stereo not given) | – | 4.86 µM (active) |
| COc1ccc2c(c1OC)C(=O)O[C@@H]2[C@H]1c2cc3c(cc2CCN1C)OCO3 | -4.4% | – |
| Clc1ccc(C(Cl)(Cl)Cl)cc1Cl | 18.2% | – |
| CC(=O)O.CC(=O)O.CC(=O)O.CC(=O)O.CC(=O)O.CC(=O)O.CC(=O)O.O.O.[Cr].[Cr].[Cr] | 2.71% | – |
| CCOC(=O)CCN(SN(C)C(=O)Oc1cccc2c1OC(C)(C)C2)C(C)C | 11.4% | – |
| [F][Sn]([c]1ccccc1)([c]1ccccc1)[c]1ccccc1 | – | 1.37 µM (active) |
| CSC(=O)c1c(C(F)F)nc(C(F)(F)F)c(C(=O)SC)c1CC(C)C | 7.35% | – |
